Consider 32 compounds from PubChem BioAssay (Tox21).

The source made the active and inactive calls. The call rests on the fitted dose curve; in most records, active means well fitted curve in the direction sought with a large enough effect in the repeat runs; inconclusive means weak or mixed curves; inactive means flat fitted curve, though single readings scatter.
On the % scale 0 is the no-effect control and ±100 the full control effect.

The assay in a line: qHTS assay to test for compound auto fluorescence at 590 nm (red) in HepG2 cells (AID 720674). As to conditions: HepG2 autofluorescence, red 540/590 nm, 1 h; series mostly up to 91.3 µM; fluorescence, relative to Rose Bengal: at the top concentration. The method, boiled down: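 Intrinsic compound fluorescence in the red window (Ex/Em 540/590 nm) is measured in attached HepG2 cells exposed for 1 hr, DMSO vehicle as baseline, benchmarked to Rose Bengal sodium.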
On to `CS/C(C)=N/OC(=O)N(C)SN(C)C(=O)O/N=C(\C)SC`, for which the “fluorescence, relative to Rose Bengal” value is 0.0622% (inactive).
On to `[CH3][Sn]([CH3])([Cl])[Cl]`, for which the outcome was inactive.
Regarding `O=C=Nc1ccc(Cl)cc1`, the “fluorescence, relative to Rose Bengal” value was 0.174% (inactive).
Still for that read-out and setting: to `CCOP(=S)(OCC)SCn1nnc2ccccc2c1=O` belongs -0.0206% (inactive); to `COP(=S)(Oc1cc(Cl)c(Br)cc1Cl)c1ccccc1` (configuration not stated), 0.145% (inactive).
`CC(C)(C)c1cc([N+](=O)[O-])cc([N+](=O)[O-])c1O`: the “fluorescence, relative to Rose Bengal” value is -0.0944% (inactive).
With `CCCCC(O)(Cn1cncn1)c1ccc(Cl)cc1Cl` (configuration not stated), the “fluorescence, relative to Rose Bengal” value was -0.0804% (inactive).
Same read-out and setting: the figure for `Clc1cccc2ccccc12` is -0.0452% (inactive); for `Cl/C=C\C[N+]12CN3CN(CN(C3)C1)C2` it is -0.068% (inactive).
On the same count and under the same terms, to `Clc1cc(C(Cl)(Cl)Cl)cnc1Cl` belongs -0.0341% (inactive); to `O=C1C(=O)c2cccc3cccc1c23`, -0.218% (inactive); to `CC1(C)CCC(Cc2ccc(Cl)cc2)C1(O)Cn1cncn1` (configuration not stated), 0.0628% (inactive).
Same read-out and setting: the figure for `CO/N=C(/C(=O)OC)c1ccccc1COc1ccccc1C` is 0.0614% (inactive); for `O=C(NC(=O)c1c(F)cccc1F)Nc1ccc(OC(F)(F)C(F)OC(F)(F)F)c(Cl)c1` (configuration not stated) it is -0.232% [at 46 µM] (inactive).
As for `O=C1CN=C(c2ccccc2)c2cc(Cl)ccc2N1CC1CC1`, the compound was classed as inactive.
In the case of `OC(c1ccc(Cl)cc1)(c1ccc(Cl)cc1)c1cccnc1`, the “fluorescence, relative to Rose Bengal” value was 0.097% (inactive).
On the same count and under the same terms, to `BrCC(Br)C1CCC(Br)C(Br)C1` (configuration not stated) belongs 0.0972% (inactive); to `CC(C)O.CC(C)O.OCCN(CCO)CCO.OCCN(CCO)CCO.[Ti]`, 0.0674% (inactive).
Same read-out and setting: to `Cc1c(F)c(F)c(COC(=O)C2C(/C=C(\Cl)C(F)(F)F)C2(C)C)c(F)c1F` (configuration not stated) belongs 0.0661% (inactive); to `COC(=O)C(Br)CBr` (configuration not stated), -0.0437% (inactive).
For `CCOP(=S)(Oc1ccc([N+](=O)[O-])cc1)c1ccccc1` (configuration not stated), the “fluorescence, relative to Rose Bengal” value is 0.123% (inactive).
As to `O=[N+]([O-])C(Br)(CO)CO`, the outcome was inactive.
Regarding `O=C(O)C(F)(F)C(F)(F)C(F)(F)C(F)(F)C(F)(F)C(F)(F)C(F)(F)C(F)(F)C(F)(F)F`, the “fluorescence, relative to Rose Bengal” value is 0.0464% (inactive).
Still for that read-out and setting: to `NS(=O)(=O)C(F)(F)C(F)(F)C(F)(F)C(F)(F)C(F)(F)C(F)(F)C(F)(F)C(F)(F)F` belongs 0.0104% (inactive); to `C/C(=C\c1ccccc1)[N+](=O)[O-]`, 0.009% (inactive); to `COCCOCCO`, 0.511% (inactive).
As to `Clc1cccc(SC2CCNCC2)n1`, the “fluorescence, relative to Rose Bengal” value was 0.134% [at 46 µM] (inactive).
In the case of `CC(C)(C)C(O)C(Oc1ccc(Cl)cc1)n1cncn1` (configuration not stated), the “fluorescence, relative to Rose Bengal” value was 0.685% (inactive).
As for `O=[N+]([O-])c1cc(C(F)(F)F)cc([N+](=O)[O-])c1Cl`, the “fluorescence, relative to Rose Bengal” value was 0.0195% (inactive).
With `C=CC(=O)OCC(C)O` (configuration not stated), the “fluorescence, relative to Rose Bengal” value is 0.259% [at 95.7 µM] (inactive).
As for `C=CCN1CC[C@]23c4c5ccc(O)c4O[C@H]2C(=O)CC[C@@]3(O)[C@H]1C5`, the compound was classed as inactive.
Turning to `O=C(O)C1(c2ccc3c(c2)OC[C@H](Cc2ccc(-c4ccccc4)cc2)[C@H]3O)CCCC1`, the “fluorescence, relative to Rose Bengal” value was 0.0896% (inactive).
